# Screening results deposited in PubChem by National Center for Advancing Translational Sciences (NCATS).
# Cycloheximide cs: affects cycloheximide protein synthesis inhibition readout, counter-screen | cell reporter, cycloheximide protein synthesis inhibition counterscreen | max response, % | 300,000 tested, 12% active | AID 2314; in the data active = max response mostly above about 13%, no sharp cut-off; inactive = mostly below about 14%; note: read at 38.3 µM for the half of the compounds with a filed dose; 0% is about no effect
# Pf growth 48h: inhibits P. falciparum growth in the first generation, 48 h. AID 504832. Potency, µM (top dose mostly 28.7 µM), for inactives: at the top dose activity change, negative = inhibition, actives largely listed as inhibitors. 310,000 tested, 5.9% active. P. falciparum luciferase growth in erythrocytes, 48 h; note: potency is the fitted concentration of half-maximal effect; % is set by controls: 0 for no effect and ±100 for the full control effect
#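 Luciferase-expressing parasites in RBCs, 2% Hct / 0.1% parasitemia final; RPMI 1640 + 0.5% Albumax; 37 C, 5% CO2, one generation; luminescence read-out, lower signal = inhibition.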
# NS1 function inh: inhibitors of influenza NS1 protein function. Potency, µM (top dose mostly 46.1 µM), for inactives: at the top dose activity, positive = more growth. 270,000 tested, 0.4% active. AID 2326; calls by dose curve; note: potency is the fitted concentration of half-maximal effect; actives are rising curves; nearly all actives have a fitted effect of over 50% in size
#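 Growth recovery, yeast-based: influenza A NS1 expressed in S. cerevisiae causes slow growth, and suppressors are detected by OD600. The parent strain without NS1 is used as positive control.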
# FBPA Giardia inh: inhibitors of Giardia lamblia fructose-1,6-bisphosphate aldolase | A8B2U2 | purified Giardia FBPA | Potency, µM (doses to about 59.6 µM), for inactives: at the top dose activity, negative = inhibition, usual class: inhibitors | 290,000 tested, 0.71% active | AID 2451; note: potency is the fitted concentration of half-maximal effect; % is set by controls: 0 for no effect and ±100 for the full control effect; nearly all actives have a fitted effect of over 55% in size
# Target sequence (A8B2U2 whole entry, looked up): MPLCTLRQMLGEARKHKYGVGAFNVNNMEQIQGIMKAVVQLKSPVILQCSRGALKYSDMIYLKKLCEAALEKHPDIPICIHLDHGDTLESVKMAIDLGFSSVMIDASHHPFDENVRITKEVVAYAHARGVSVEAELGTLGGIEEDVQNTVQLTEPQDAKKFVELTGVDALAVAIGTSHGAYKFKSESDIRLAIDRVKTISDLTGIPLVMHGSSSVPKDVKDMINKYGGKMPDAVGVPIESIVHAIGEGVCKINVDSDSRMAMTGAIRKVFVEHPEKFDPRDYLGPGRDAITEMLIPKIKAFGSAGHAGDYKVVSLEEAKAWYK
#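 Giardia FBPA (40 nM reagent) was preincubated 10 min at RT with compound (up to 57.5 uM final), then substrate plus GAPDH/TPI/NAD/arsenate coupling system with diaphorase/resazurin was added; resorufin fluorescence (525/598 nm) was read after 20 min.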
# Pf growth 96h: inhibits malaria parasite growth, 96 h | P. falciparum luciferase reporter growth, 96 h | Potency, µM (series often up to 28.7 µM), for the others: at the highest dose activity change, negative = inhibition, most hits filed as inhibitors | 320,000 tested, 6.9% active; note: potency is the fitted concentration of half-maximal effect; % is set by controls: 0 for no effect and ±100 for the full control effect
#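 Delayed-death screen, second-generation endpoint: infected erythrocytes, 2% hematocrit, 0.05% parasitemia final; 96 hours at 37 C, 5% CO2; luciferase detection reagent; luminescence decrease equals reduced growth.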
# Shiga toxin inh: inhibitors of Shiga toxin in Vero cells | 290,000 tested, 9.2% active | inhibition, % at 38.7 µM | AID 2315 | Vero cells, Shiga toxin protein synthesis inhibition reporter; in the data active = inhibition mostly above about 28%, no sharp cut-off; inactive = mostly below about 43%; note: 0% is about no effect
# * marks the source's active call; other numbers are inactive results; u = inconclusive; x = not tested or not shown; ! = not active in a repeat; [ ] = another dose, or the depositor's remark. Hits are enriched below; roughly 21% of the tested compounds scored in any of these assays. Unless noted, calls come from the whole dose curve; as a rule, active = well fitted curve in the direction sought with a large enough effect; inconclusive = small, poorly fitted or top-dose-only effect, or another doubt; inactive = no such curve, though single readings can be large; an effect the other way counts as inactive or inconclusive.
SMILES,Cycloheximide cs,Pf growth 48h,NS1 function inh,FBPA Giardia inh,Pf growth 96h,Shiga toxin inh
CN(C)c1ccc(/C=C/c2nc3ccccc3s2)cc1,-4,68%,1%,x,u,12
COc1ccc(C(=O)N2CCCC2=O)cc1,-4,19%,-1%,-1%,13µM*!,23
Cc1cc(OCC(=O)OCC(=O)N(C)C2CCS(=O)(=O)C2)ccc1Cl (stereo not drawn),x,-8%,x,x,29%,x
OCCNCCO,-3,42%,7%,6%,41%,-1
C=CCOc1c(Br)cc(CNc2ccc(NC(=O)CCC)cc2)cc1OCC,3,50%,-26%,1%,61%,12
COc1ccc(C(=O)/C=C2/c3ccccc3CC(C)(C)N2C)cc1OC,6,-4%,6%,u,12µM*,9
COc1ccc(CCN2CC(C(=O)NCCc3ccccc3C(F)(F)F)CCC2=O)cc1 (stereo not drawn),66*,-1%,-9%,x,4%,70*
COc1ccc(NC(=O)c2ccccc2C)cc1,34*,205%,-13%,6%,4%,x
N=c1n(CCN2CCCCC2)c2ccccc2n1CC(=O)c1ccc(Cl)c(Cl)c1,2,1.5µM*,7%,u,2.6µM*,18
S=C(Nc1ccc(Oc2ccccc2)cc1)NC1CCCCCC1,-2,-2%,-25%,9%,17%,13
O=C(NC1CCCCC1)c1ccc(-c2ccccc2[N+](=O)[O-])o1,44*,156%,-45%,x,-26%,105*
O=C(c1ccco1)N1CCCC(c2nc3c(nnn3Cc3ccc(F)cc3)c(=O)[nH]2)C1 (stereo not drawn),12,-20%,-11%,17%,8%,-12
CCCn1c(NC(=S)Nc2ccccc2)nc2ccccc21,-1,u,-31%,-30%,42%,-13
O=C(O)C1OC(O)C(O)C(O)C1O (stereo not drawn),x,x,x,5%,x,x
CCn1c(=N)n(CC(=O)c2ccc(OC)cc2)c2ccccc21,19,35%,-1%,8%,31%,6
Cc1csc(NC(=O)COCC(=O)O)c1-c1nc2ccccc2s1,1,10%,8%,-29%,12%,2
Cc1ccc(Nc2c(-c3ccc(N4CCOCC4)cc3)nc3cnccn23)cc1,7.8*,u,4%,-1%,u,44
COc1ccc(OC)c(CN2C(=O)c3ccccc3C2C(=O)NCC2CCCO2)c1 (stereo not drawn),2,u,x,3%,u,-19
Cc1ccc(Cn2cc(SCC(N)=O)c3ccccc32)cc1,12,u,x,15%,u,-19
Cc1cccnc1NC(=O)COc1ccc2c(c1)CCC2,x,129%,x,x,102%,x
O=C(N/N=C/c1ccc(N2CCOCC2)o1)c1cccc([N+](=O)[O-])c1,1,11%,u,u,13%,13
COC(=O)c1c(C)[nH]c(C(=O)C(Cc2ccccc2)N(C)C)c1C (stereo not drawn),26*,2%,-1%,7%,x,96*
COc1cc(NC(=O)c2onc(C)c2Cl)cc(OC)c1OC,-2,-8%,-7%,0%,28%,-9
CCOC(=O)CN1C(=O)C(Sc2n[nH]c(-c3ccc(C)cc3)n2)CCc2ccccc21 (stereo not drawn),3,u,1%,-3%,12µM*,-5
Cc1cc(-c2ccccc2)n(-c2ccccc2)n1,40*,39%,-6%,-2%,12%,94*
SMILES,Cycloheximide cs,Pf growth 48h,NS1 function inh,FBPA Giardia inh,Pf growth 96h,Shiga toxin inh
O=C(c1cc(-c2ccc(Cl)cc2)on1)N1CCCC1,37*,195%,7%,9%,6%,90*
COc1ccccc1C(=O)Nc1ccc(C(=O)O)cc1,-3,-5%,-7%,7%,x,-7
Fc1cccc(-c2cc3nc(-c4ccccc4)cc(N4CCC5(CC4)OCCO5)n3n2)c1,-4,8.3µM*,8%,0%,-17%,-1
COc1ccc2cc(OCC(=O)NNC(=O)Nc3ccc(C(C)=O)cc3)ccc2c1,21*,-4%,-6%,x,22%,48
O=C(NNC(=S)Nc1ccccc1)c1cccs1,38*,193%,4%,3%,256%,47*
CCn1c(Cc2cccs2)nnc1SCC(=O)NC(C)(C)C,6,u,4%,4%,u,-10
O=C(NNC(=O)c1ccccc1C(F)(F)F)c1csc(N2CCOCC2)n1,-2,11%,-4%,x,-9%,-14
CCOC(=O)c1cnc2ccc(OCC)cc2c1NCc1ccccc1,19*,12µM*,-102%,u,u,42*
COc1ccc(-c2nc3cnc(OC)nc3n(CCC#N)c2=O)cc1,x,x,x,9%,x,x
COc1ccccc1Nc1nc(Cl)nc(NC(C)(C)C)n1,11*,1%,-6%,2%,12%,9
CCC(CC)NC(=O)c1cccc(Oc2ccccc2)c1,19,-24%,x,4%,-22%,31*
Clc1nc(N2CCOCC2)ncc1Br,2,2.6µM*,-1%,3%,1.9µM*,5
O=C(NNC(=O)c1cccs1)c1ccc(Cl)nc1,x,19%,x,x,32%,x
CN[C@H](Cc1ccccc1)c1cccc(OC)c1O,x,x,0%,x,x,x
O=C(N/N=C/c1cccs1)c1cc(-c2cccc3ccccc23)n[nH]1,47*,46%,5%,-1%,-22%,-26
Cc1csc(NC(=O)CCCC(=O)O)c1-c1nc2ccccc2s1,-1,-2%,0%,2%,-5%,0
CN(Cc1ccccc1)C(=O)c1cc2ccccc2o1,12,x,-47%,3%,-7%,8
Cc1ccc(NC(=S)N=Nc2c(O)n(C)c3ccc(S(=O)(=O)N4CCOCC4)cc23)cc1,-5,2.6µM*,u,-1%,u,-3
COC(=O)CNC(=O)c1cc(OC)cc(OC)c1,-1,8%,-3%,-4%,0%,-6
Cn1c(CN2CCN(S(C)(=O)=O)CC2)nc2cc([N+](=O)[O-])ccc21,-2,25%,-1%,-9%,25%,-7
C[C@@H](C(=O)NCCc1ccccc1F)N1C(=O)N2CCc3c([nH]c4ccccc34)[C@@]2(C)C1=O,23*,-30%,-27%,4%,u,30*
COc1ccc2c(c1)c(CC(=O)NCc1cc([N+](=O)[O-])ccc1O)c(C)n2C(=O)c1ccc(Cl)cc1,-2,u,u,x,5.9µM*,-18
CN1CCCC(n2nc(Cc3ccc(Cl)cc3)c3ccccc3c2=O)CC1 (stereo not drawn),x,u,x,-1%,u,x
O=C(NNC(=S)Nc1ccc(Cl)cc1Cl)C1CC1,26*,36%,9%,5%,-26%,21
CN(Cc1ccccc1)C(=O)COC(=O)c1cc(S(=O)(=O)N(C)C)ccc1N1CCCC1,x,9.3µM*,x,x,12µM*,x
